Structures can show the parent of a compound that is named as a salt. ± gives the standard deviation of the averaged measurements.
Experiments:
Assay in all cases: growth (OD600 after 10 h); higher = more growth (less inhibition)
[1] = system: E. coli TESEC Alr+ wild-type control; details: compound 0.1 mM; raw OD600 reference: median of DMSO wells 0.241, cell-free background 0.041
Procedure: (§1)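 TESEC Mtb Alr E. coli, or the Alr+ wild-type control, in 384-well plates with Prestwick library compounds at 0.1 mM and 1% DMSO, across arabinose induction levels of 1E3 to 1E7 nM. Growth is read as OD600 after 10 h at 37 °C in triplicate biological replicates.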

E. coli TESEC Mtb Alr [2] = details: compound 0.1 mM
Procedure: as §1

E. coli TESEC Mtb Asd = details: compound 0.1 mM
Procedure: (§2)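 TESEC E. coli strains in which the native enzyme is deleted and replaced by arabinose-inducible Mtb Asd, DapB, CysH or TrpD, each grown in its selective medium. Strains were screened against the Prestwick library at 0.1 mM and 1% DMSO in 384-well format at low and high arabinose induction. Growth is read as OD600 after 10 h in triplicate.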

E. coli TESEC Mtb DapB = details: compound 0.1 mM
Procedure: as §2

E. coli TESEC Mtb Alr [3] = details: compound 0.1 mM; remark: listed apart in the source
Procedure: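 TESEC Mtb Alr E. coli (ΔaraC ΔtolC ΔentC Δalr ΔdadX, arabinose-inducible Mtb Alr) or the Alr+ wild-type control strain, grown in defined M9-fructose medium without D-alanine in 96-well plates with Prestwick library compounds at 0.1 mM and 1% DMSO. Low Alr induction is 0.1 µM arabinose and high induction is 10 mM arabinose.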

[4] = arabinose 1000 nM, raw OD600 reference: median of DMSO wells 0.294, cell-free background 0.041
[5] = arabinose 10000 nM, raw OD600 reference: median of DMSO wells 0.264, cell-free background 0.041
[6] = arabinose 100000 nM, raw OD600 reference: median of DMSO wells 0.201, cell-free background 0.041
[7] = arabinose 1000000 nM, raw OD600 reference: median of DMSO wells 0.193, cell-free background 0.041
[8] = arabinose 10000000 nM, raw OD600 reference: median of DMSO wells 0.146, cell-free background 0.041
[9] = arabinose induction (level): High, raw OD600 reference: median of DMSO wells 0.331, cell-free background 0.041
[10] = arabinose induction (level): Low, raw OD600 reference: median of DMSO wells 0.417, cell-free background 0.041
[11] = arabinose induction (level): High, raw OD600 reference: median of DMSO wells […], cell-free background 0.041
[12] = arabinose induction (level): Low, raw OD600 reference: median of DMSO wells 0.227, cell-free background 0.041
[13] = arabinose 100 nM, raw OD600 reference: median of DMSO wells 0.413, cell-free background 0.052
[14] = arabinose 10000000 nM, raw OD600 reference: median of DMSO wells […], cell-free background 0.052

SMILES | growth [1] | growth (E. coli TESEC Mtb Alr [2]; [4]) | growth (E. coli TESEC Mtb Alr [2]; [5]) | growth (E. coli TESEC Mtb Alr [2]; [6]) | growth (E. coli TESEC Mtb Alr [2]; [7]) | growth (E. coli TESEC Mtb Alr [2]; [8]) | growth (E. coli TESEC Mtb Asd; [9]) | growth (E. coli TESEC Mtb Asd; [10]) | growth (E. coli TESEC Mtb DapB; [11]) | growth (E. coli TESEC Mtb DapB; [12]) | growth (E. coli TESEC Mtb Alr [3]; [13]) | growth (E. coli TESEC Mtb Alr [3]; [14])
COc1ccc2cc([C@H](C)C(=O)O)ccc2c1 [Naproxen] | 0.26 ± 0.0081 | 0.265 ± 0.029 | 0.249 ± 0.014 | 0.187 ± 0.012 | 0.168 ± 0.0019 | 0.132 ± 0.0043 | 0.247 ± 0.028 | 0.426 ± 0.063 | 0.18 ± 0.062 | 0.217 ± 0.027 | 0.42 ± 0.0057 | 0.293 ± 0.019
COc1c(O[C@@H]2O[C@H](CO)[C@@H](O)[C@H](O)[C@H]2O)cc2c(c1OC)-c1ccc(SC)c(=O)cc1[C@@H](NC(C)=O)CC2 [Thiocolchicoside] | 0.254 ± 0.01 | 0.307 ± 0.0068 | 0.275 ± 0.0073 | 0.229 ± 0.023 | 0.186 ± 0.0019 | 0.149 ± 0.0088 | 0.271 ± 0.091 | 0.291 ± 0.082 | 0.206 ± 0.024 | 0.236 ± 0.015 | 0.414 ± 0.011 | 0.35 ± 0.023
Clc1cccc(Cl)c1NC1=NCCN1 [Clonidine hydrochloride] | 0.245 ± 0.01 | 0.289 ± 0.0065 | 0.261 ± 0.0058 | 0.201 ± 0.023 | 0.173 ± 0.0049 | 0.145 ± 0.011 | 0.377 ± 0.03 | 0.422 ± 0.016 | 0.195 ± 0.012 | 0.26 ± 0.034 | 0.407 ± 0.013 | 0.375 ± 0.017
CN(C)CCOC(c1ccccc1)c1ccccc1 [Diphenhydramine hydrochloride] | 0.2284 ± 0.002 | 0.296 ± 0.008 | 0.238 ± 0.0071 | 0.187 ± 0.013 | 0.151 ± 0.0087 | 0.148 ± 0.0063 | 0.194 ± 0.016 | 0.435 ± 0.016 | 0.195 ± 0.021 | 0.24 ± 0.051 | 0.408 ± 0.0097 | 0.307 ± 0.029
CCOc1nc2cccc(C(=O)O)c2n1Cc1ccc(-c2ccccc2-c2nnn[nH]2)cc1 [Candesartan] | 0.238 ± 0.0077 | 0.297 ± 0.0053 | 0.285 ± 0.0054 | 0.212 ± 0.023 | 0.222 ± 0.015 | 0.141 ± 0.0058 | 0.292 ± 0.03 | 0.265 ± 0.029 | 0.197 ± 0.0041 | 0.205 ± 0.024 | 0.415 ± 0.0062 | 0.355 ± 0.0055
Cn1c(=O)c2[nH]cnc2n(C)c1=O [Aminophylline] | 0.246 ± 0.005 | 0.292 ± 0.012 | 0.262 ± 0.0083 | 0.196 ± 0.0098 | 0.195 ± 0.0022 | 0.134 ± 0.0058 | 0.287 ± 0.065 | 0.457 ± 0.018 | 0.226 ± 0.017 | 0.234 ± 0.023 | 0.406 ± 0.015 | 0.355 ± 0.019
CCOc1ccc2c(c1)C(C)=CC(C)(C)N2 [Ethoxyquin] | 0.183 ± 0.0075 | 0.283 ± 0.015 | 0.249 ± 0.007 | 0.192 ± 0.017 | 0.118 ± 0.0015 | 0.227 ± 0.067 | 0.353 ± 0.083 | 0.305 ± 0.042 | 0.196 ± 0.0042 | 0.205 ± 0.024 | 0.408 ± 0.0097 | 0.167 ± 0.068
CC(C)NCC(O)COc1cccc2[nH]ccc12 (configuration not stated) [Pindolol] | 0.233 ± 0.0063 | 0.286 ± 0.024 | 0.271 ± 0.014 | 0.203 ± 0.0064 | 0.179 ± 0.0088 | 0.142 ± 0.00072 | 0.393 ± 0.0086 | 0.403 ± 0.021 | 0.201 ± 0.011 | 0.231 ± 0.048 | 0.413 ± 0.0051 | 0.376 ± 0.013
NS(=O)(=O)c1cc2c(cc1Cl)N=CNS2(=O)=O [Chlorothiazide] | 0.254 ± 0.0047 | 0.29 ± 0.0056 | 0.268 ± 0.0056 | 0.212 ± 0.021 | 0.183 ± 0.0053 | 0.1414 ± 0.00081 | 0.433 ± 0.014 | 0.447 ± 0.045 | 0.193 ± 0.006 | 0.239 ± 0.024 | 0.403 ± 0.014 | 0.354 ± 0.0098
Nc1nc(=O)[nH]cc1F [Flucytosine] | 0.245 ± 0.0069 | 0.309 ± 0.022 | 0.243 ± 0.0058 | 0.187 ± 0.011 | 0.175 ± 0.008 | 0.14 ± 0.0027 | 0.456 ± 0.025 | 0.492 ± 0.026 | 0.21 ± 0.018 | 0.222 ± 0.016 | 0.411 ± 0.015 | 0.333 ± 0.02
Cc1ccc(/C(=C\CN2CCCC2)c2ccccn2)cc1 [Triprolidine hydrochloride] | 0.223 ± 0.0078 | 0.27 ± 0.014 | 0.257 ± 0.0035 | 0.213 ± 0.017 | 0.176 ± 0.0043 | 0.141 ± 0.005 | 0.264 ± 0.029 | 0.427 ± 0.05 | 0.165 ± 0.0066 | 0.214 ± 0.055 | 0.41 ± 0.0077 | 0.368 ± 0.019
CCN(CC)CCOC(=O)C(Cc1cccc2ccccc12)CC1CCCO1 (configuration not stated) [Nafronyl oxalate] | 0.15 ± 0.0052 | 0.219 ± 0.0043 | 0.255 ± 0.014 | 0.157 ± 0.0057 | 0.0991 ± 0.0023 | 0.151 ± 0.0053 | 0.127 ± 0.0055 | 0.309 ± 0.11 | 0.184 ± 0.019 | 0.174 ± 0.008 | 0.407 ± 0.0062 | 0.293 ± 0.015
CN(c1nccc(=O)[nH]1)C1CCN(c2nc3ccccc3n2Cc2ccc(F)cc2)CC1 [Mizolastine] | 0.18 ± 0.016 | 0.221 ± 0.011 | 0.172 ± 0.0085 | 0.215 ± 0.01 | 0.0813 ± 0.0018 | 0.1409 ± 0.0014 | 0.177 ± 0.0092 | 0.293 ± 0.036 | 0.2 ± 0.039 | 0.174 ± 0.012 | 0.406 ± 0.0081 | 0.162 ± 0.026
COC(=O)Nc1nc2cc(C(=O)c3ccc(F)cc3)ccc2[nH]1 [Flubendazol] | 0.249 ± 0.026 | 0.307 ± 0.032 | 0.2591 ± 0.00086 | 0.197 ± 0.028 | 0.191 ± 0.0051 | 0.141 ± 0.0081 | 0.43 ± 0.019 | 0.491 ± 0.029 | 0.2 ± 0.01 | 0.231 ± 0.03 | 0.414 ± 0.018 | 0.435 ± 0.011
Cc1cc(C(C)(C)CC(C)(C)C)ccc1OCCOCC[N+](C)(C)Cc1ccccc1 [Methyl benzethonium chloride] | 0.0446 ± 0.0012 | 0.0483 ± 0.0025 | 0.0504 ± 0.002 | 0.0489 ± 0.00059 | 0.04487 ± 0.00031 | 0.04963 ± 0.00035 | 0.0532 ± 0.001 | 0.0608 ± 0.0092 | 0.0545 ± 0.0014 | 0.0542 ± 0.00078 | 0.0556 ± 0.0023 | 0.0529 ± 0.0018
O=C(O)c1cc(/N=N/c2ccc(S(=O)(=O)Nc3ccccn3)cc2)ccc1O [Sulfasalazine] | 0.274 ± 0.0048 | 0.308 ± 0.0065 | 0.254 ± 0.0054 | 0.193 ± 0.018 | 0.169 ± 0.011 | 0.131 ± 0.0032 | 0.314 ± 0.065 | 0.363 ± 0.054 | 0.207 ± 0.018 | 0.231 ± 0.03 | 0.431 ± 0.0053 | 0.349 ± 0.017

Reference: the supplement of paper PMC9262897, “Low-cost anti-mycobacterial drug discovery using engineered E. coli” (Nature Communications, 2022)
